Results: PubChem BioAssay (NCI)
The panel holds about 83,000 compounds, 20% with a hit somewhere; the sample as a whole holds those more often.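 In brief: 96-well plates, 48 h treatment, single concentration, percent growth endpoint.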 Calls of active or inactive are those of the source. Rule for the calls: active = growth percent below 10; inactive = the rest.

What follows are compounds tested on HCT-116 colon (assay: NCI-60 one-dose screen, 48 h (100 = growth as untreated, 0 = no growth, -100 = all killed)). Conditions: 10 µM unless noted.

Row | SMILES | growth
1 | COC(=O)[C@@H](NC(=O)[C@@H](OC)[C@@H]1Cc2cc3cc(OC4CC(OC5CC(O)C(O)C(C)O5)C(O)C(C)O4)c(C)c(O)c3c(O)c2C(=O)[C@H]1OC1CC(OC2CC(OC3CC(C)(O)C(O)C(C)O3)C(O)C(C)O2)C(O)C(C)O1)C(C)C (some centres undefined) | 4.79% (active)
2 | Nc1c2c(c(O)c3c1=C(CO)C=N3)=NCCS2=O (centres undefined) | -49.3% (active)
3 | C=CC[n+]1c(/C=C2\Sc3ccccc3N2C)sc(-c2ccccc2)c1-c1ccccc1 | 12% (inactive)
4 | CC1(C=O)NC(=O)NC1=O (centres undefined) | 90.5% (inactive)
5 | COc1cc2c3c(c1)nc(C)n3CCC2 | 92.8% (inactive)
6 | COc1cc2c(Oc3ccc4[nH]c(C)cc4c3F)ncnc2cc1OCCCN1CCCC1 | 89.3% (inactive)
7 | CCc1nc2cc(/C=C/C(=O)NO)c(F)cc2c(=O)n1CCc1ccccc1 | 5.15% (active)
8 | CCc1cc2c(c3ccc(C(=O)CBr)cc13)CCCC2 | 102% (inactive)
9 | COc1cc(F)c(F)c(Nc2ccc(I)cc2F)c1NS(=O)(=O)C1(C[C@H](O)CO)CC1 | 11.2% (inactive)
10 | C=CC(=O)Nc1cc2c(Nc3ccc(F)c(Cl)c3)ncnc2cc1C#CC(C)(C)N1CCN(C)CC1 | -92.6% (active)
11 | CN1CC[C@H](c2c(O)cc(O)c3c(=O)cc(-c4ccccc4Cl)oc23)[C@H](O)C1 | 4.7% (active)
12 | COc1cc2ncnc(Nc3ccc(F)c(Cl)c3)c2cc1NC(=O)/C=C/CN1CCCCC1 | -78.5% (active)
13 | O=C(c1ccccc1)C(c1ccccc1)N1CCOCC1 (centres undefined) | 102% (inactive)
14 | COc1ccc(CCCc2c3[n+](cc4c(OC)c(OC)ccc24)CCc2cc4c(cc2-3)OCO4)cc1 | 59.2% (inactive)
